We go through 18 molecules from PubChem BioAssay (NCATS).

Structures are written as SMILES. Values joined by “and” are separate entries in the source; they are usually repeats but may differ in a detail not shown here. Equal entries are not always repeated. Results filed as inconclusive are left out. Where a structure was tested more than once in an assay, its records may differ in their call. Active and inactive are the calls of the source. Unless noted, calls follow the shape of the dose curve; as a rule, active = well fitted curve in the direction sought with a large enough effect; inconclusive = small, poorly fitted or top-dose-only effect, or another doubt; inactive = no such curve, though single readings can be large; an effect the other way counts as inactive or inconclusive.

A short description of assay [1]: High-throughput drug toxicity screening in the BPDCN cell line Cal-1 (AID 1224825; call rule not given here). Conditions: Cal-1 BPDCN cell viability, qHTS; at 45.8 µM (top of the series) unless noted. The gist of the method: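 Percent activity derived from CellTiter-Glo luminescence, scaling DMSO to 100% and 9.2 uM final bortezomib to 0%. BPDCN Cal-1 cells (500/well, RPMI plus 10% FBS) incubated with compounds 48 hours at 37C before reading.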
In general terms: In qHTS, concentration-response curves come from the screen itself.

Assay [2] in a line: qHTS assay for measurement of the activity of small molecule inhibitors on Zika virus induced Caspase-3 activity in human iPSC derived neural progenitor cells (hNPCs) (AID 1224857). Also: % of control where 0% means no effect; nearly all actives have a fitted effect of over 65% in size. The gist of the method: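 Caspase-3/7 induction by a 6-hour ZIKV infection was quantified with a luminescent Caspase-Glo 3/7 reagent incubated 30 minutes at room temperature. Compounds were preincubated with hNPCs for 1 hour; inhibition was calculated against uninfected and infected control wells.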

The nature of assay [3]: qHTS Screen of the MIPE 4.0 Collection Against Ewings Sarcoma (EW8) (AID 1259255). Also: nearly all actives have a fitted effect of over 35% in size. Also: potency is read from the fitted curve at half-maximal effect.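 As to viability: 100% = DMSO-treated cells and 0% = medium-only wells without cells.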 The gist of the method:
(§1)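 After a 4 h attachment period in RPMI/5% FBS, cells were pin-dosed with test compounds; DMSO served as negative and 9.2 uM bortezomib (final) as positive control. Luminescent CellTiter-Glo signal at 48 h defined viability.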

Assay [4] is described as follows: Identifying Small Molecule Inhibitors of Pancreatic Cancer Stem Cells (SN12C, Spheroid) (AID 1259360). Also: potency is read from the fitted curve at half-maximal effect.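 As to viability (% of control): 100% = DMSO-treated cells and 0% = wells without cells.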 Conditions: Potency: SN12C spheroid viability. The procedure, abridged: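 Viability is scored by CellTiter-Glo luminescence 48 h after dosing, expressed as percent activity against vehicle and no-cell references. Spheroid formats rely on cells cultured 14 days in stem cell media beforehand.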

The nature of assay [5]: Identifying Small Molecule Inhibitors of Pancreatic Cancer Stem Cells (A278, Adherent) (AID 1259361).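 Also: viability read after 48 h compound exposure; nearly all actives have a fitted effect of over 35% in size.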 The gist of the method: (§2)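 Adherent (2D) versus sphere (3D) formats; spheres generated 14 d in SCM beforehand. Compound transferred by pin tool after 4 h, 48 h incubation, CellTiter-Glo endpoint.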
The nature of assay [6]: P-glycoprotein substrates identified in KB-8-5-11 adenocarcinoma cell line, qHTS therapeutic library screen (AID 1346987). Also: nearly all actives have a fitted effect of over 65% in size. Also: potency is read from the fitted curve at half-maximal effect. The procedure, abridged: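 Luminescence from CellTiter-Glo, read 5 min after addition, quantified survival of KB-8-5-11 (P-gp-overexpressing) cells exposed to compounds for 72 h. AC50 was derived from concentration-response curves.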
Assay [7] is described as follows: qHTS Screen of the MIPE 4.0 Collection Against Ewings Sarcoma (TC32) (AID 1259256). Also: nearly all actives have a fitted effect of over 45% in size. Also: potency is read from the fitted curve at half-maximal effect. The gist of the method:
as §1

A short description of assay [8]: Identifying Small Molecule Inhibitors of Pancreatic Cancer Stem Cells (SN12C, Adherent) (AID 1259358).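 Also: cell survival measured after 48 h of compound exposure.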 Also: potency is read from the fitted curve at half-maximal effect. The procedure, abridged:
as §2

The nature of assay [9]: qHTS assay for measurement of the activity of small molecule inhibitors on Zika virus induced Caspase-3 activity in human astrocytoma cells (AID 1224859).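 Also: plate controls were ZIKV-infected untreated cells for no effect and uninfected cells for full effect.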 The procedure, abridged: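 In SNB-19 cells plated at 250 cells/well and grown 16-20 h, compounds were applied 1 h before ZIKV (2 FFU/cell). Six hours later caspase-3/7 luminescence was recorded.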
A short description of assay [10]: qHTS Screen of the MIPE 4.0 Collection Against Ewings Sarcoma (RDES) (AID 1259252). Also: nearly all actives have a fitted effect of over 35% in size. Also: potency is read from the fitted curve at half-maximal effect. The gist of the method: as §1
Assay [11] in a line: qHTS Screen of the MIPE 4.0 Collection Against Ewings Sarcoma (TC71) (AID 1259253). Also: nearly all actives have a fitted effect of over 40% in size. Also: potency is read from the fitted curve at half-maximal effect. The gist of the method:
as §1

Assay [12] can be described thus: qHTS assay to identify small molecule inhibitors of chordoma cells - UCH-1 (AID 1259355). Also: % is scaled to controls: 0 for no effect and ±100 for the full control effect; nearly all actives have a fitted effect of over 55% in size. The procedure, abridged:
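800 cells/well, overnight attach; compounds pinned at 15 concs, then auranofin/camptothecin/doxorubicin/rubitecan/topotecan combo added; 48hr 37 C, 5% CO2; CellTiter-Glo, 30min RT, luminescence.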

The nature of assay [13]: qHTS assay to identify small molecule inhibitors of chordoma cells - UCH-2 (AID 1259356). Also: % is scaled to controls: 0 for no effect and ±100 for the full control effect.
A short description of assay [14]: Natriuretic polypeptide receptor (hNpr1) antagonism - Pilot counterscreen GloSensor control cell line (AID 1347045; calls by dose curve; also: % is scaled to controls: 0 for no effect and ±100 for the full control effect). The procedure, abridged:
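Cells were first seeded and incubated overnight at 37C, then loaded with 2% GloSensor substrate for 2 h. Compounds were added for 30 min at room temperature, followed by a baseline read, 50 uM SNP and a final read after 20 min.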
A general note: A counterscreen serves to expose hits that act by an unwanted route or on another target.

The nature of assay [15]: P-glycoprotein substrates identified in KB-3-1 adenocarcinoma cell line, qHTS therapeutic library screen (AID 1346986). Also: nearly all actives have a fitted effect of over 60% in size. The procedure, abridged: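 Viability read by CellTiter-Glo after 72 h compound exposure in dose-response of KB-3-1 and KB-8-5-11 (P-gp-high) cells. Hits needed AC50 < 10 uM, >50% maximum response and curve class -1.1 to -2.4. Cherry-picks retested ± tariquidar, including pcDNA/MDR-19 HEK-293 pair.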

Assay [16] is described as follows: Identifying Small Molecule Inhibitors of Pancreatic Cancer Stem Cells (Panc1, Adherent) (AID 1259362).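 Also: compound exposure lasted 48 h before the viability read; plate controls were DMSO-treated cells for no effect and cell-free media wells for full effect.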 Conditions: Potency: viability. The procedure, abridged: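 Endpoint: ATP-based luminescence, 48 h drug exposure. Bortezomib at 9.2 uM final as full-kill control; DMSO vehicle as negative control; activity normalized between vehicle and cell-free wells.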

For `C[C@@H]1CN(Cc2ccc(F)cc2)[C@@H](C)CN1C(=O)c1cc2c(C(=O)C(=O)N(C)C)cn(C)c2cc1Cl`, the viability (% of control) in assay [1] worked out at 70.3%. The Potency entry in [2] and in assay [6] was “inactive” in each case. In addition, the Potency in assay [3] is 23.5 µM (active); in assay [4], 16.6 µM (active). Moreover, the IC50 (viability decrease) in assay [5] is 20.9 µM (active).

As for `Cn1cnc2c(F)c(Nc3ccc(Br)cc3Cl)c(C(=O)NOCCO)cc21`, the viability (% of control) in assay [1] is 23.1%. Moreover, the Potency result in [2] and in [6] was “inactive” in each case. Also, the figures for the Potency in [3], in [7] and in assay [8] were 2.64 µM (active), 20.9 µM (active) and 1.18 µM (active), respectively.

On to `Cn1cnc([N+](=O)[O-])c1Sc1ncnc2nc[nH]c12`, for which, in [1], the viability (% of control) came to 93.1%. For the same molecule, the Potency entry in assay [2], in [9] and in [12] was “inactive” each time. The Potency was 2.64 µM (active) in assay [10]; 1.18 µM (active) in assay [11]; 4.69 µM (active) in assay [3]; 3.32 µM (active) in assay [7]; 4.61 µM (active) and 2 µM (active) and 833 nM (active) in assay [6]. The call in assay [13] and in [14] was inactive.

For `O=C1CCC(N2C(=O)c3ccccc3C2=O)C(=O)N1` (centres undefined), the viability (% of control) in assay [1] was found to be 95.9%. The Potency entry in assay [2], in assay [9], in assay [10], in assay [11], in [3] and in assay [12] was “inactive” in each case. In assay [6], the Potency result was “inactive”. The Potency in assay [7] is 0.0037 µM (active). The result in assay [14] was inactive.

Turning to `COc1ccc2nc(S(=O)Cc3ncc(C)c(OC)c3C)[nH]c2c1` (centres undefined), the viability (% of control) in [1] was 96.8%. Moreover, the Potency result in [2], in assay [9], in [3], in [12], in [8] and in [4] was “inactive” each time. Further, the Potency entry in assay [6] is “inactive”. Moreover, the Potency in [10] is 16.6 µM (active).

As to `CC(C)(C)NCC(O)c1ccc(O)c(CO)c1` (centres undefined), the viability (% of control) in assay [1] came out at 113%. In addition, the Potency entry in assay [2], in assay [9], in assay [10], in assay [11], in [3] and in assay [7] was “inactive” throughout. Besides, the Potency entry in assay [12] and in assay [6] was “inactive” each time. The molecule was called inactive in assay [14].

On to `COc1ccc([C@@H]2CC(=O)c3c(O)cc(O[C@@H]4O[C@H](CO[C@@H]5O[C@@H](C)[C@H](O)[C@@H](O)[C@@H]5O)[C@@H](O)[C@H](O)[C@@H]4O)cc3O2)cc1O`, for which the viability (% of control) in [1] is 54.1% and 116%. Besides, the Potency entry in assay [2], in assay [9], in assay [3], in assay [15] and in [6] was “inactive” in each case. For the same molecule, the Potency entry in assay [7] is “inactive and 23.5 µM (active)”.

Turning to `N#CC[C@H](C1CCCC1)n1cc(-c2ncnc3[nH]ccc23)cn1`, the viability (% of control) in assay [1] turned out to be 56.3%. In addition, the Potency result in [2], in [9] and in assay [4] was “inactive” in each case. Further, the Potency in assay [10] was 18.7 µM (active); in [11], 20.9 µM (active); in assay [3], 16.6 µM (active); in assay [6], 26.4 µM (active).

Turning to `Cc1cc(-c2nnc3n2CCCCC3)c(C)n1-c1ccc(F)cc1`, the Potency result in assay [4] was “inactive”.

Consider `CCCn1c(=O)c2[nH]c(C34CC5CC3C[C@@H](C5)C4)nc2n(CCC)c1=O`, for which the viability (% of control) in [1] is 125%. In addition, the Potency entry in [2], in assay [8], in assay [4] and in assay [6] was “inactive” each time.

On to `Oc1ccc(C2CNCCc3c2cc(O)c(O)c3Cl)cc1` (centres undefined), for which the viability (% of control) in assay [1] worked out at 66.9%. The Potency result in [2], in [9], in assay [10], in assay [11], in assay [3] and in [7] was “inactive” each time. Besides, the Potency entry in assay [12] is “inactive”. Also, in assay [14], the result was inactive.

On to `CN(C(=O)c1ccc(F)cc1C(F)(F)F)C1CCN(c2nnc(-c3ccnn3C)c3ccccc23)CC1`, for which the viability (% of control) in [1] amounted to 80.2%. Moreover, the Potency result in assay [2], in assay [9], in assay [8], in assay [4] and in assay [6] was “inactive” throughout. In [10], the Potency was 20.9 µM (active).

On to `Cc1cc2c(F)c(Oc3ncnn4cc(OC[C@@H](C)O)c(C)c34)ccc2[nH]1`, for which the viability (% of control) in [1] was 71.2%. Besides, the Potency result in assay [2], in [9], in [4] and in assay [16] was “inactive” throughout. In addition, the Potency was 2.35 µM (active) in [10], 13.2 µM (active) in assay [11], 20.9 µM (active) in assay [3] and 20.9 µM (active) in [7].

Consider `Cc1cn[nH]c1`, for which the viability (% of control) in assay [1] came to 55.7%. Also, the Potency entry in [2], in assay [9], in assay [7], in assay [12], in assay [15] and in [6] was “inactive” in each case. The Potency is 0.0074 µM (active) in [10], 0.0469 µM (active) in [11] and 0.059 µM (active) in assay [3]. In addition, the outcome in assay [14] was inactive.

Regarding `N[C@@H]1CONC1=O`, in assay [1], the viability (% of control) was 97.9%. The Potency entry in [2], in assay [9], in assay [10], in assay [3], in [7] and in assay [12] was “inactive” in each case. Moreover, the molecule was classed as inactive in assay [13] and in [14].

Regarding `CN(C)c1ccc(Nc2nc(N)n(C(=O)c3c(F)cccc3F)n2)cc1`, in assay [1], the viability (% of control) is 14.1%. Further, in assay [9], the Potency result is “inactive”. Also, the Potency was 5.9 µM (active) in assay [10] and 0.132 µM (active) in [3]. Besides, in [5], the IC50 (viability decrease) is 16.6 µM (active).

Take `O=c1n(CCCN2CCN(c3cccc(Cl)c3)CC2)nc2ccccn12`: the viability (% of control) in assay [1] turned out to be 100%. Moreover, the Potency result in [2], in assay [9], in assay [10], in assay [11], in assay [3] and in assay [7] was “inactive” each time. Moreover, the Potency result in assay [12] and in [6] was “inactive” throughout. Besides, the molecule was classed as inactive in assay [14].

With `COc1ccc(-c2c(-c3ccc(O)cc3O)n[nH]c2C)cc1`, in [1], the viability (% of control) was 61.9% [at 92.2 µM]. Moreover, the Potency entry in assay [2], in assay [7], in assay [8] and in [4] was “inactive” in each case. The IC50 (viability decrease) in [5] was 26.4 µM (active).
